From PubChem
KDM5B inhibitor = Primary screen for KDM5B Histone Demethylases FDH-coupled qHTS | Lysine-specific demethylase 5B (Homo sapiens), Q9UGL1 | KDM5B demethylase, FDH-coupled NADH fluorescence (FDH is formaldehyde dehydrogenase) | Potency, µM (series often up to 57.7 µM), usual class: inhibitors | 220,000 tested, 2.6% active | AID 1347165, 2019; active = well fitted inhibition curve with a large enough effect; note: nearly all actives have a fitted effect of over 70% in size
Target sequence (Q9UGL1 whole entry, looked up): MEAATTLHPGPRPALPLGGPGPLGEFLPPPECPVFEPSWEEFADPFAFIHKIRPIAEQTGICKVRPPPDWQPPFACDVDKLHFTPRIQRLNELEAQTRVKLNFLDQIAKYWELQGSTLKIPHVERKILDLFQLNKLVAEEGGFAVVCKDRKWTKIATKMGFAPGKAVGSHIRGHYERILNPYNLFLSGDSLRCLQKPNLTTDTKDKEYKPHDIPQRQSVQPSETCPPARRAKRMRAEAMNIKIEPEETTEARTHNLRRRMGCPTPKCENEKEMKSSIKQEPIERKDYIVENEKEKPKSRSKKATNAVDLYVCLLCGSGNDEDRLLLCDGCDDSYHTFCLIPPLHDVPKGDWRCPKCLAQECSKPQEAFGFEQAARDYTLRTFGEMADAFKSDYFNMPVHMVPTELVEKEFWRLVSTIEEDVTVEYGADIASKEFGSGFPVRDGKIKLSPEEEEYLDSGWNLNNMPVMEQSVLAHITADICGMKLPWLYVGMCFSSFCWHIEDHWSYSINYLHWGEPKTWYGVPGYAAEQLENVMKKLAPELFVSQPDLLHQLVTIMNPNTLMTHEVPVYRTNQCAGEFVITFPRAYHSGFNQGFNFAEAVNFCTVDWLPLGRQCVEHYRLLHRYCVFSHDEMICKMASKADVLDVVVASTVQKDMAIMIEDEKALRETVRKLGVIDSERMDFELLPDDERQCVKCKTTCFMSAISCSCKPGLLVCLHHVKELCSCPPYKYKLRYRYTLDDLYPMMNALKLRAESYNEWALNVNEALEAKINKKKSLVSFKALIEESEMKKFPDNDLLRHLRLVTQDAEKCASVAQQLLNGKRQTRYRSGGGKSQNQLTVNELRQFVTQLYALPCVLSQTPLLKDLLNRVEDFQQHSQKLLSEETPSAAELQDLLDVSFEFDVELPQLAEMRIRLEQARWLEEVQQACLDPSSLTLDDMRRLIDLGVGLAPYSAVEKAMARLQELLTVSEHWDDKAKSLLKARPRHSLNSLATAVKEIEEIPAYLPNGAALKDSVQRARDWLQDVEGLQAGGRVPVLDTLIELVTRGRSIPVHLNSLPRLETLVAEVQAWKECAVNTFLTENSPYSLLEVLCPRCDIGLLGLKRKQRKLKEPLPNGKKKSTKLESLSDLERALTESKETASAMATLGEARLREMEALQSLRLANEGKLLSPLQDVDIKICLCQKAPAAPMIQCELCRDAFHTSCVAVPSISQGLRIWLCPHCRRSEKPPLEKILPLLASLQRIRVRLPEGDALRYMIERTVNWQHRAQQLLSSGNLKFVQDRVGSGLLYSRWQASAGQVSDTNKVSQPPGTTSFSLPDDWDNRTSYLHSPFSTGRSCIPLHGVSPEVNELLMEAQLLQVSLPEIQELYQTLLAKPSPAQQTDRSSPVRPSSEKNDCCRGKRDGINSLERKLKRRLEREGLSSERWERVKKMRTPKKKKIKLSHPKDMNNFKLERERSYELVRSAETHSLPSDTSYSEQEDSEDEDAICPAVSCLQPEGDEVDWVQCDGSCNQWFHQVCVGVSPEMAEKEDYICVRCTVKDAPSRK
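Here, H3K4me3 peptide (12.5 µM in substrate mix) is demethylated by KDM5BΔAP, 200 nM final, after 10 min compound exposure. Formaldehyde product is coupled through FDH (0.25 U/mL in mix) to NADH fluorescence; 30-min ΔRFU feeds dose-response curves.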
Numbers stand for hits; - = inactive; [ ] = another dose, or the depositor's remark. The entries come from a sample that favours hits as a whole.

SMILES	KDM5B inhibitor
CCCC(=O)Nc1ccc(C(=O)NCCc2ccccc2)cc1	-
Cc1ccc(CN2CC[C@H](c3nnc(-c4cccnc4)o3)C2)cc1	-
CCCCn1c(=O)[nH]c(=O)c2c1nc(COC(=O)/C=C/c1ccc(OCC#N)c(OC)c1)n2C	-
O=C(CCc1ncc(-c2c(F)cccc2F)o1)N1CCN(c2ccc(F)cc2)CC1	-
COc1ccc(OC2CCN(C(C)=O)CC2)c(C(=O)N(C)Cc2ccccc2)c1	-
CCn1c(CNC(=O)c2ccc3c(c2)OCO3)nnc1SCC(=O)c1ccc(OC)cc1	-
Cn1cc(-c2cnc(Nc3cccc(C(F)(F)F)c3)c3c2CCO3)cn1	35.5µM
CSc1ccc(-c2nc(CN3CCN(C(C)=O)CC3)c(C)o2)cc1	20µM
O=C1COc2ccc(-c3cn[nH]c3)nc2CN1Cc1ccccc1	-
Cc1noc2nc(-c3ccccc3F)cc(C(=O)NCc3ccc(N4CCOCC4)nc3)c12	-
O=C1Cc2c(-c3ccccc3OCc3ccccc3)n[nH]c2CN1Cc1ccccn1	-
O=C(Cn1ccn2nc(-c3ccccc3)c(CO)c2c1=O)Nc1ccccc1Cl	-
CC(=O)Nc1cccc(NC(=O)C2CCN(c3nc4ccccc4o3)CC2)c1	-
CCCC(C)N(C)CC(=O)N1CCN(c2oc(C)nc2C#N)CC1 (centres undefined)	-
COc1ccc(-c2cc3c(=O)n(CCNC(=O)c4cc(OC)cc(OC)c4)ccn3n2)cc1	-
CC(C)c1noc(-c2cn(C3CCN(C(=O)c4ccccc4)CC3)nn2)n1	-
COc1ccc(-c2nc(C)nc3c2CCN(C(=O)c2ccccc2)CC3)cc1	-
CCOc1ccc(NC(=O)Cn2cnc3c2c(=O)n(C)c(=O)n3C)cc1	-
O=C(NC1CC1)c1nc(-c2ccc(Cl)cc2Cl)c2ccccn12	28µM
COC(=O)c1ccc(CNC(=O)CC2Sc3ccccc3NC2=O)cc1 (centres undefined)	-
Cc1noc2c(-c3cccnc3NC(C)C)cc(-c3ccccc3)nc12	32µM
O=C(Cn1ccn2nc(-c3ccc(F)cc3)c(CO)c2c1=O)NCc1ccc(Cl)cc1	-
C=CCn1cc(CN2CCC(Oc3ccc4ccccc4c3)(C(=O)O)CC2)cn1	-
COc1ccc(C2C3=C(CC(C)(C)CC3=O)Nc3ccccc3N2C(=O)C(F)(F)F)cc1OC (centres undefined)	-
Cc1cn2c(=O)cc(CN3CC[C@@](C)(O)[C@@H](O)C3)nc2s1	32µM
SMILES	KDM5B inhibitor
N#Cc1cccc(-c2c(-c3ccccc3)ncn2CCCN2CCC(O)CC2)c1	-
CN(Cc1ccc2c(c1)CCO2)C1CCc2nn(CC3CC3)c(=O)n2CC1 (centres undefined)	-
Cc1ccc(C2Cn3nnc(C(=O)N4CCN(C(=O)Cc5cccc(F)c5)CC4)c3CO2)cc1 (centres undefined)	-
O=c1cc(-c2cccnc2)oc2c(NCc3ccccc3)nccc12	-
C[S+](=O)([O-])c1cccc(NC(=O)c2cnc3n2CCN(CCc2ccccc2)CC3)c1	-
CC(C)C(=O)NCCNC(=O)c1cc(-c2ccncc2)nc2ccccc12	-
Nc1cccc(OCC(=O)O)c1	-
CCn1cc(CN2CCC3(CC2)CN(C)CC3COC)cn1 (centres undefined)	25µM
COc1ccc(N2CC(c3noc(-c4ccccc4F)n3)CC2=O)cc1OC (centres undefined)	-
Cc1cc2nc3n(c(=O)c2n1CC(=O)N1CCCc2ccccc21)CCCCC3	-
CCOc1ccccc1C(=O)NC1CCN(c2cc(-c3ccc(OC)cc3)[nH]n2)CC1	-
CCc1ccc(N2CC(c3noc(-c4ccc5ncccc5c4)n3)CC2=O)cc1 (centres undefined)	32µM
COc1cccc(Nc2ncc3c(n2)C(C)(C(=O)NC2CCN(C)CC2)CC3)c1 (centres undefined)	-
C#CCNC(=O)c1ccc(-n2ccc(C(F)(F)F)n2)cc1	-
Cn1c(=O)c2c(ncn2CCC(=O)Nc2ccc(F)c(Cl)c2)n(C)c1=O	-
O=C(c1ccc(F)cc1Cl)N1C[C@@H](CO)[C@H](c2ccccn2)C1	-
Cc1ccc(-c2nnc3ccc(NCc4cccs4)nn23)nc1	-
CCOc1ccc2ccccc2c1CNCc1ccco1	-
COc1ccc(CNC(=O)c2nc(-c3ccccc3OC)cc3c2ccn3C)cc1OC	-
COCCNc1nc2cc(C(=O)N[C@@H]3CC[C@@H](N)C3)ccc2n1C	22µM
O=C(OCC(F)(F)C(F)F)c1cccnc1	-
CCCn1c(C2CC(=O)N(c3cccc(C(F)(F)F)c3)C2)nc2ccccc21 (centres undefined)	-
Clc1ccccc1C1Cn2cnc(-c3nc(-c4ccncc4)no3)c2CO1 (centres undefined)	-
CC(=O)Nc1cccc(-c2cc3c(ccn3C)c(C(=O)NCCc3cnc[nH]3)n2)c1	-
COc1ccc(OC)c(NC(=O)c2cc3n(n2)CC(c2ccc4c(c2)OCO4)OC3)c1 (centres undefined)	-
SMILES	KDM5B inhibitor
O=C1N[C@H](CC(=O)N2CCN(CCc3ccncc3)CC2)C(=O)Nc2ccccc21	-
COc1cccc(CN[C@@H]2CCC[C@@H](C(=O)NC3CC3)CC(=O)N(C)C2)c1	-
CCc1cccc(NC(=O)Cn2c(=O)c3c(ncn3C3CCCC3)n(Cc3ccccc3)c2=O)c1	-
O=C1NC2(CCCN(Cc3ccsc3)C2)Oc2ccccc21 (centres undefined)	-
CC(C)CC(=O)N1C[C@@H]2CCCN3CCC[C@@H]([C@H]23)[C@H]1CCCC(=O)NCC1CC1	-
O=C(NCc1ccc(C(=O)N2CCCCC2)cc1)c1ccc(C(F)(F)F)cc1	-
CC(C)NC[C@H]1O[C@@H](CO)[C@@H](O)[C@H]1N1CCN(c2ccccn2)CC1	25µM
CCCc1nc(SC)ncc1C(=O)Nc1ccc(Cl)cc1C	-
COCC(=O)N1CCCC(c2nc(C3CCOCC3)no2)C1 (centres undefined)	-
Cc1cc(C)n(CCC(=O)NCCc2noc(-c3ccncc3)n2)n1	-
CN(C)CC(=O)N1Cc2ccccc2CC2(CCCN(CCc3ccccc3)C2)C1 (centres undefined)	-
Cc1onc(-c2ccccc2Cl)c1-c1nc(C2CCOC2)no1 (centres undefined)	-
Cc1nnnn1Cc1ccc(C(=O)N2CCc3nc(-c4cn[nH]c4)[nH]c3C2)cc1	-
Oc1ccccc1CN1CCNc2cnc(Nc3ccccc3)cc2C1	22µM
CCn1c(/C=C/c2cn(C)c3ccccc23)nc2ccccc2c1=O	-
Cn1nc(C2CCNC2)c2c(C(=O)N3CCOCC3)cc(C3CC3)nc21 (centres undefined)	89µM
CC(C)c1nc2nccc(-c3ccccc3)n2n1	28µM
O=C(Nc1cc(Cl)cc(Cl)c1)N1CCCC1c1nncn1C1CCCC1 (centres undefined)	-
CCOc1ccc(OCC(=O)NCCN2CCN(S(=O)(=O)c3ccc(C)cc3)CC2)cc1	-
COCCNC(=O)c1nc(-c2cccc(C(F)(F)F)c2)c2ccccn12	15.8µM
c1coc(-c2noc(CN3CCCC3c3nc(-c4ccncc4)no3)n2)c1 (centres undefined)	-
O=C(NC1CCCCCC1)c1ccc2nccn2c1	28.2µM
CC(=O)N1CC[C@H](c2nc3cc(F)ccc3o2)C1	-
